# Values joined by “and” are separate entries in the source; they are usually repeats but may differ in a detail not shown here. Equal entries are not always repeated. Results filed as inconclusive are left out. Some compounds were tested as several samples or in several runs, with calls that do not always agree. Active and inactive are the calls of the source. Rule for the calls, unless noted: active = hit-call score of the fitted dose curve at least 0.9, where 1 is the maximum; inconclusive = response in the unintended direction; inactive = score below 0.9.
# Assays:
# [1] = target: human Norepinephrine Transporter (NET), SLC6A2 (gene 6530) (UniProt P23975); assay: NVS_TR_hNET: NovaScreen (NVS) Transporter Assay for human Norepinephrine Transporter (NET) (AID 2283377);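 note: cell-free membrane protein extracted from CHO cells expressing human NET; displacement of radioligand from human NET seen as loss of scintillation signal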
# Chain of human Norepinephrine Transporter (NET), SLC6A2 (gene 6530) (P23975 whole entry, looked up): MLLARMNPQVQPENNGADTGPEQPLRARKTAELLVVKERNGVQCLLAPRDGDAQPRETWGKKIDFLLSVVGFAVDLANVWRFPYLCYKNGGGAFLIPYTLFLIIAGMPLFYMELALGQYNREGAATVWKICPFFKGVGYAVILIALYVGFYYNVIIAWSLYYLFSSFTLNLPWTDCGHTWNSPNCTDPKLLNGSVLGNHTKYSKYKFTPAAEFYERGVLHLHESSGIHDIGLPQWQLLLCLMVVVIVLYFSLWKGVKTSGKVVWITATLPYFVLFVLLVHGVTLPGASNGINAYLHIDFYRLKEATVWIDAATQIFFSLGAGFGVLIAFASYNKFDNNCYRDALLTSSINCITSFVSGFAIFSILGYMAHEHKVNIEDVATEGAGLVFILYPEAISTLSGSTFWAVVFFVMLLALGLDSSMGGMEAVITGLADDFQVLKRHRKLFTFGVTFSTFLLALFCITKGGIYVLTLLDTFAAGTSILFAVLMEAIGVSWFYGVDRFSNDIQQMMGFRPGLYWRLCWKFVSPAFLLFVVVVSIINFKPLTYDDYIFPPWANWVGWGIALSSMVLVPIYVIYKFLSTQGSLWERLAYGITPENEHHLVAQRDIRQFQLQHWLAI
# Method in brief: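 CHO cell extracts expressing the transporter; tritiated or iodinated tracer displaced competitively; filtration plus scintillation readout at 1 h. Single-point duplicates at 25 uM, concentration series for follow-up; activity = signal drop relative to DMSO.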
# [2] = target: Agonist Androgen Response Element (ARE), AR (gene 367) (UniProt P10275); assay: OT_AR_ARELUC_AG_1440: Odyssey Thera (OT) 24-hour CHO-K1 Luciferase Assay for Agonist Androgen Response Element (ARE) (AID 2283379)
# Chain of Agonist Androgen Response Element (ARE), AR (gene 367) (P10275 whole entry, looked up): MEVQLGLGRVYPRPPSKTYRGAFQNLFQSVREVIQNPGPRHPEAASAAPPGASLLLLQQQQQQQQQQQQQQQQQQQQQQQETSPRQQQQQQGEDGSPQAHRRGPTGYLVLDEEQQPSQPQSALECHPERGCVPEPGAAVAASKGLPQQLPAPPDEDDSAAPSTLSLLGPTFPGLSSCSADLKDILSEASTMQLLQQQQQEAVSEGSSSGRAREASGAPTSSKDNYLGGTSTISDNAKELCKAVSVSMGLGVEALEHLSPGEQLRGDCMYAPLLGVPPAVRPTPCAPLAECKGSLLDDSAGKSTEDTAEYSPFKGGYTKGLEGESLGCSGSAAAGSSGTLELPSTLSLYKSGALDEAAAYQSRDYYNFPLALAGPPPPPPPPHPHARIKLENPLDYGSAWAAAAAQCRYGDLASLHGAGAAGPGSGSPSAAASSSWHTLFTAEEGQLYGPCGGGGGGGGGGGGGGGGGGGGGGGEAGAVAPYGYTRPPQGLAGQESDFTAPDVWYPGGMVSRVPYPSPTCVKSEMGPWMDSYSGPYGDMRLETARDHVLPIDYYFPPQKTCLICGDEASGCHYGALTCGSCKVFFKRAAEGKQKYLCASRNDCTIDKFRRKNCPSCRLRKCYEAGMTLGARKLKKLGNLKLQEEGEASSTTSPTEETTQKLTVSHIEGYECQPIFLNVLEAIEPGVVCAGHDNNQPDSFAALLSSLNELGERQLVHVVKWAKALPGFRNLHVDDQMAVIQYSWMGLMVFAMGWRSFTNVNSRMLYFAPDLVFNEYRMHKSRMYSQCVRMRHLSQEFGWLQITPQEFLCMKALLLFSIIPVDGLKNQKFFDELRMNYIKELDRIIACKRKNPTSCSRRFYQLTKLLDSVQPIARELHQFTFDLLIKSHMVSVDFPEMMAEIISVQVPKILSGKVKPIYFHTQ
# Method in brief: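 Gain-of-signal reporter endpoint: cells (CHO-K1, hamster) are treated 24 h, luciferin/ATP reagent added, and luminescence compared with DMSO baseline.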
# [3] = target: Bile acid receptor (Homo sapiens) (UniProt Q96RI1); assay: OT_FXR_FXRSRC1_0480: Odyssey Thera (OT) 8-hour HEK293T Protein-Complementation Assay for Farnesoid X receptor/SRC-1 Co-activator (AID 2283383)
# Chain of Bile acid receptor (Homo sapiens) (Q96RI1 whole entry, looked up, the tested form may be a part): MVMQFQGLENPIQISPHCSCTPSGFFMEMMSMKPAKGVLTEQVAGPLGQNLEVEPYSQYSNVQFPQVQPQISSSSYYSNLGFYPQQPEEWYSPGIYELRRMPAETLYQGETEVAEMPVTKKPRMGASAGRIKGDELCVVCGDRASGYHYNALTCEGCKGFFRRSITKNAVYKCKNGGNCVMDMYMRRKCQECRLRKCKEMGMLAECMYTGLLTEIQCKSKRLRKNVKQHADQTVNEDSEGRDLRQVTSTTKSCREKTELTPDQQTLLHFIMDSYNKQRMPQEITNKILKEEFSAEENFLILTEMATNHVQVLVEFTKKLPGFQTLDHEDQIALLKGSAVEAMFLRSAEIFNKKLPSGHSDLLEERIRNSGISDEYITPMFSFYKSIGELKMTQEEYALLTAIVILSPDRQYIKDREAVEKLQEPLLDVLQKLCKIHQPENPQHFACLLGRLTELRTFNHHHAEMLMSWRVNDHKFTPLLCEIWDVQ
# Method in brief: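 Fluorescence intensity read-out, 8 h post-dose, HEK293T protein-fragment complementation; FXR bait and SRC-1 prey each linked to reporter fragments. Activity scored as signal increase over DMSO negative control.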
# [4] = target: Bile acid receptor (Homo sapiens) (UniProt Q96RI1); assay: OT_FXR_FXRSRC1_1440: Odyssey Thera (OT) 24-hour HEK293T Protein-Complementation Assay for Farnesoid X receptor/SRC-1 Co-activator (AID 2283384)
# Method in brief: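 Fluorescence readout, 24 h post-dose, HEK293T; FXR and SRC-1 fused to complementary reporter fragments, association reconstitutes signal. Positive-direction fit vs DMSO baseline.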
# [5] = target: Retinoic acid receptor RXR-alpha (Homo sapiens) (UniProt P19793); assay: OT_NURR1_NURR1RXRa_0480: Odyssey Thera (OT) 8-hour HEK293T Protein Complementation Assay for Nurr1/retinoid X receptor (RXR) (AID 2283385)
# Chain of Retinoic acid receptor RXR-alpha (Homo sapiens) (P19793 whole entry, looked up, the tested form may be a part): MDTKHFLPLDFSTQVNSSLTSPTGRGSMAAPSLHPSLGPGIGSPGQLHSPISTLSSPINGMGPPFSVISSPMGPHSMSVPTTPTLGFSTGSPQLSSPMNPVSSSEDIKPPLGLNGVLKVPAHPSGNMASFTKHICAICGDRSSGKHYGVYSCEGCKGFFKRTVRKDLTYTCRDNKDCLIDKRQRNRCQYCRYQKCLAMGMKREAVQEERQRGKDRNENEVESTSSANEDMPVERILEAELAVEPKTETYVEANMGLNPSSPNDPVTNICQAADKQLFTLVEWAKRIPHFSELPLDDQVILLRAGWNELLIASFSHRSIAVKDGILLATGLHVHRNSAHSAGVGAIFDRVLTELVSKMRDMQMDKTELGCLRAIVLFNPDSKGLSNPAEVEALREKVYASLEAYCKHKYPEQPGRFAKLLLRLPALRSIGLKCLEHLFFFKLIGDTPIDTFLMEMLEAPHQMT
# Method in brief: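 Read-out: fluorescence from protein-fragment complementation between Nurr1 and RXRα in human HEK293T cells, 8 h after dosing. DMSO served as negative control; increased signal counted as activity.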
# [6] = target: Retinoic acid receptor RXR-alpha (Homo sapiens) (UniProt P19793); assay: OT_NURR1_NURR1RXRa_1440: Odyssey Thera (OT) 24-hour HEK293T Protein Complementation Assay for Nurr1/retinoid X receptor (RXR) (AID 2283386)
# Method in brief: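 Fluorescence PCA read-out; HEK293T; 24 h post-dose; bait/prey fused to reporter fragments; gain-of-signal fit vs DMSO negative control.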
# [7] = target: Peroxisome proliferator-activated receptor gamma (Homo sapiens) (UniProt P37231); assay: OT_PPARg_PPARgSRC1_0480: Odyssey Thera (OT) 8-hour Protein-Complementation Assay for Peroxisome Proliferator-activated Receptor Gamma / SRC-1 Co-activator (AID 2283387);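 note: nuclear to cytoplasmic split Venus YFP fluorescence ratio reporting PPARg SRC-1 interaction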
# Chain of Peroxisome proliferator-activated receptor gamma (Homo sapiens) (P37231 whole entry, looked up, the tested form may be a part): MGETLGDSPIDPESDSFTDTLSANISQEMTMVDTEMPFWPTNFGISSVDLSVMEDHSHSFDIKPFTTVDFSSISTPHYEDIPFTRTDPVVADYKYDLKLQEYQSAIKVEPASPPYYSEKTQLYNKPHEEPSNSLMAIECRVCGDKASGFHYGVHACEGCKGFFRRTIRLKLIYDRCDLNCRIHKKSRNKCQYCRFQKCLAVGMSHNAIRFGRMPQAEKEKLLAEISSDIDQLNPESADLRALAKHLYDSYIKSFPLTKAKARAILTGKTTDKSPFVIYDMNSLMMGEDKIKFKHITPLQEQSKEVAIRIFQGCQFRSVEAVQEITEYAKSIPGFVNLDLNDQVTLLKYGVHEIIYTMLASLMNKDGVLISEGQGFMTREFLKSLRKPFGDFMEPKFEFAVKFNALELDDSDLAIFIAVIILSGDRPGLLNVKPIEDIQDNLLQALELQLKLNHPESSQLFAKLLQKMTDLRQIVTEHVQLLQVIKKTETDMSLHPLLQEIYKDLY
# Method in brief: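 Protein-fragment complementation of split Venus YFP reports PPARg/SRC-1 interaction in HEK293T (transfected 48 h before treatment), exposed 8 h. Readout: N/C fluorescence ratio at 488 nm from imaging, Draq5 for segmentation, positive fit relative to DMSO.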
# [8] = target: Peroxisome proliferator-activated receptor gamma (Homo sapiens) (UniProt P37231); assay: OT_PPARg_PPARgSRC1_1440: Odyssey Thera (OT) 24-hour Protein-Complementation Assay for Peroxisome Proliferator-activated Receptor Gamma/ SRC-1 Co-activator (AID 2283388);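 note: nuclear to cytoplasmic ratio of reconstituted Venus YFP fluorescence in fixed imaged cells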
# Method in brief: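 Readout is the 488 nm N/C fluorescence ratio from fixed, Draq5-stained HEK293T cells after 24 h compound exposure. Cells carried transiently transfected PPARg and SRC-1 fused to Venus fragments, transfected 48 h before treatment.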
# [9] = CEETOX_H295R_11DCORT: CeeTox H295R High-throughput Steroidogenesis Assay for 11-Deoxycortisol (11DCORT) (AID 2283432; active = hit-call score of the fitted dose curve at least 0.9, where 1 is the maximum; inactive = score below 0.9;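 for AC50: 11-deoxycortisol secreted into the medium measured by LC-MS/MS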); conditions: actives raise or lower the signal
# Method in brief: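 Human adrenal H295R cells were prestimulated with 10 uM forskolin for 48 h, then exposed to test chemical (0.1% DMSO final) for 48 h. Medium 11-deoxycortisol was quantified by MTBE extraction and HPLC-MS/MS; bidirectional fitting relative to DMSO.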
# [10] = CEETOX_H295R_OHPREG: CeeTox H295R High-throughput Steroidogenesis Assay for OH-Pregnenolone (OHPREG) (AID 2283434; active = hit-call score of the fitted dose curve at least 0.9, where 1 is the maximum; inactive = score below 0.9); conditions: actives raise or lower the signal
# Method in brief: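 H295R, 10 uM forskolin pre-stim 48 h; test chemical 48 h, 0.1% DMSO final. MTBE extraction, reverse-phase C18 HPLC-ESI+ MS/MS of medium. Gain/loss vs DMSO; viability by MTT in same wells.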
# [11] = CEETOX_H295R_OHPROG: CeeTox H295R High-throughput Steroidogenesis Assay for OH-Progesterone (OHPROG) (AID 2283435; active = hit-call score of the fitted dose curve at least 0.9, where 1 is the maximum; inactive = score below 0.9;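 for AC50: 17alpha-hydroxyprogesterone secreted into medium measured by HPLC-MS/MS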); conditions: actives raise or lower the signal
# Method in brief: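 HPLC-MS/MS quantification of 17alpha-hydroxyprogesterone secreted by H295R cells after 48 h chemical exposure, following 48 h 10 uM forskolin prestimulation. Gain or loss of signal fitted relative to DMSO. Viability checked by MTT in the same wells.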
# [12] = CEETOX_H295R_ANDR: CeeTox H295R High-throughput Steroidogenesis Assay for Androstenedione (ANDR) (AID 2283436; active = hit-call score of the fitted dose curve at least 0.9, where 1 is the maximum; inactive = score below 0.9); conditions: actives raise or lower the signal
# Method in brief: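 48 h chemical exposure, H295R cells, DMEM/F12 + ITS+ and Nu-Serum. Medium androstenedione: MTBE extraction, C18 reverse-phase HPLC, ESI+ MS/MS. Fit bidirectional vs DMSO; MTT viability in same wells.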
# [13] = CEETOX_H295R_CORTIC: CeeTox H295R High-throughput Steroidogenesis Assay for Corticosterone (CORTIC) (AID 2283437; active = hit-call score of the fitted dose curve at least 0.9, where 1 is the maximum; inactive = score below 0.9;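 note: corticosterone secreted into medium quantified by mass spectrometry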); conditions: actives raise or lower the signal
# Method in brief: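 48 h forskolin (10 uM) prestim, then 48 h chemical exposure, final DMSO 0.1%. Readout: corticosterone in medium by LC-MS/MS after MTBE extraction. Gain/loss fit vs DMSO; MTT viability in same wells.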
# [14] = target: human Dopamine Transporter (DAT), SLC6A3 (gene 6531) (UniProt Q01959); assay: NVS_TR_hDAT: NovaScreen (NVS) Transporter Assay for human Dopamine Transporter (DAT) (AID 2283374);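 note: activity means loss of bound radioligand signal relative to DMSO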
# Chain of human Dopamine Transporter (DAT), SLC6A3 (gene 6531) (Q01959 whole entry, looked up): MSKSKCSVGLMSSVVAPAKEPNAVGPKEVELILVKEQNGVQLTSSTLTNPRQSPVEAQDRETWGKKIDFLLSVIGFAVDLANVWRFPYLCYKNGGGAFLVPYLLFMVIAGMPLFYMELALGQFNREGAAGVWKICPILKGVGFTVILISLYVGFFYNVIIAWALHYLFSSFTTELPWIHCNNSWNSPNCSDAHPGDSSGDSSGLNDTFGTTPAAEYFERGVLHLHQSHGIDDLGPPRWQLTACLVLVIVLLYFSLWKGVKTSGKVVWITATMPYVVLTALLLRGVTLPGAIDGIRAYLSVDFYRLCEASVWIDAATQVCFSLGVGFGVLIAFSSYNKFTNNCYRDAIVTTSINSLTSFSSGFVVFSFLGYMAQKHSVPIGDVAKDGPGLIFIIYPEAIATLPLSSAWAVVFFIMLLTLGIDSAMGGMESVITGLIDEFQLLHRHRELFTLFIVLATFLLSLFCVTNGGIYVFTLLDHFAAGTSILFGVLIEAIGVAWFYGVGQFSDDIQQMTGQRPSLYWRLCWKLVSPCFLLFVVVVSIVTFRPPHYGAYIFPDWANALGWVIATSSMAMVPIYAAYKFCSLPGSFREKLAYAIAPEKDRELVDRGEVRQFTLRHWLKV
# Method in brief: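 hDAT membranes + tritiated/iodinated radioligand, competitive displacement; 1 h; filter scintillation readout. Single conc 25 uM (duplicate), then conc-response for actives. DMSO = negative control.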
# [15] = target: Estrogen receptor beta (Homo sapiens) (UniProt Q92731); assay: OT_ER_ERbERb_1440: Odyssey Thera (OT) 24-hour HEK293T Protein-Complementation Assay for Estrogen Receptor-beta/-beta Homodimer (AID 2283380);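 note: scored as signal increase over DMSO baseline for both agonists and antagonists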
# Chain of Estrogen receptor beta (Homo sapiens) (Q92731 whole entry, looked up, the tested form may be a part): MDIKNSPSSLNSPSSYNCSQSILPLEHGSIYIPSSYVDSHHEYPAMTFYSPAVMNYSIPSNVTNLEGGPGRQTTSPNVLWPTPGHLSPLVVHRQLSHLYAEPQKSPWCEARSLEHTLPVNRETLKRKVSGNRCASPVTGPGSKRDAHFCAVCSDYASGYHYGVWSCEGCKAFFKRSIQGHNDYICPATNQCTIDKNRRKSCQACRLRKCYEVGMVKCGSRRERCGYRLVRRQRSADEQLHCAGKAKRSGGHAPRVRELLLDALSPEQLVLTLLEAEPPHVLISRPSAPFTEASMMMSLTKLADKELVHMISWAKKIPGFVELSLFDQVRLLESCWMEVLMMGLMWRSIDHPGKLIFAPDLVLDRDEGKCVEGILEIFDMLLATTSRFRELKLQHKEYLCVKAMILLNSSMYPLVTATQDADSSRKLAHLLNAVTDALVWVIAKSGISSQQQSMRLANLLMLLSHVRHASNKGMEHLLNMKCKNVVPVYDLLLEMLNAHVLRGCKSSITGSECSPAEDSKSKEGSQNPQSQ
# Method in brief: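 HEK293T cells stably expressing ER beta LBD (aa 310-547) homodimer fragment-complementation reporter, dosed 24 h. Cells formaldehyde-fixed, Draq5-stained; gain in nuclear (agonist) or nuclear plus cytoplasmic (antagonist) fluorescence versus DMSO read by laser scanning cytometry.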
# [16] = target: Norway rat Vesicular Monoamine Transporter (VMAT2), neurotransmitter transporter, Slc18a2 (gene 25549) (UniProt Q01827); assay: NVS_TR_rVMAT2: NovaScreen (NVS) Transporter Assay for Norway rat Vesicular Monoamine Transporter (VMAT2), neurotransmitter transporter (AID 2283376);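 note: actives lower the bound radioligand signal below the DMSO level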
# Chain of Norway rat Vesicular Monoamine Transporter (VMAT2), neurotransmitter transporter, Slc18a2 (gene 25549) (Q01827 whole entry, looked up): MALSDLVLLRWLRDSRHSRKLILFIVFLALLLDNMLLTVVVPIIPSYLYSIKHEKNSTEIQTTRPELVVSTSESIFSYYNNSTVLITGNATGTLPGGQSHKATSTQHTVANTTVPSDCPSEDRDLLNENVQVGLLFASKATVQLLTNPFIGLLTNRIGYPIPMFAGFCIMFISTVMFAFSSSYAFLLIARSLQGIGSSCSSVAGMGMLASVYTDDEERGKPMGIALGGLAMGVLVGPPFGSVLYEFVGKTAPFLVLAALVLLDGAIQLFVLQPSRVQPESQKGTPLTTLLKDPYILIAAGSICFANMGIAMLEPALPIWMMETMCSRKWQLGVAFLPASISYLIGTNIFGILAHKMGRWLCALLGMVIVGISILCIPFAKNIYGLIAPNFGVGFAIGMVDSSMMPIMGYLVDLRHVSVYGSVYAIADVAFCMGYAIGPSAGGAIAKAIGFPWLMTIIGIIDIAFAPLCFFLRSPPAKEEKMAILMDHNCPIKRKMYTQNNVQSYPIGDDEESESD
# Method in brief: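 Filter-based scintillation counting of radioligand bound to rat forebrain-derived VMAT2 protein, cell-free, 1 h post-dose. Signal loss relative to DMSO control scored; single-concentration duplicate screen (25 uM) followed by concentration-response testing of actives.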
# [17] = target: rat Serotonin Transporter (SERT), Slc6a4 (gene 25553) (UniProt P31652); assay: NVS_TR_rSERT: NovaScreen (NVS) Transporter Assay for rat Serotonin Transporter (SERT) (AID 2283375)
# Method in brief: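 Radioligand binding with competitive displacement on rat forebrain membrane preparations, counted by filtration and scintillation after 1 h. Primary single-point duplicates at 25 uM; active chemicals followed up in concentration-response. DMSO served as baseline.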
# [18] = target: Estrogen receptor (Homo sapiens) (UniProt P03372); assay: OT_ERa_GFPERaERE_0480: Odyssey Thera (OT) 8-hour HeLa Transcription Induction Assay for Estrogen Receptor (AID 2283381; active = hit-call score of the fitted dose curve at least 0.9, where 1 is the maximum; inactive = score below 0.9)
# Method in brief: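 GFP-ERE reporter, HeLa, 8 h exposure. Readout: fluorescence microscopy, high-content image analysis. Fit direction positive vs DMSO negative control.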
# [19] = target: Estrogen receptor (Homo sapiens) (UniProt P03372); assay: OT_ERa_GFPERaERE_0120: Odyssey Thera (OT) 2-hour HeLa Transcription Induction Assay for Estrogen Receptor (AID 2283382)
# Method in brief: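 Fluorescence microscopy read-out: inducible fluorescent protein reporter in HeLa cells, imaged 2 h post-dose. Signal increase over DMSO negative control fitted as single primary endpoint via high content image analysis.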
smiles,measurement,setting,value
Nc1ccc(Cl)cc1N,AC50,[1],38.9 µM (active)
same,outcome,[2],inactive
same,AC50,[3],35.3 µM (active)
same,AC50,[4],33.8 µM (active)
same,AC50,[5],39.2 µM (active)
same,outcome,[5],inactive
same,AC50,[6],31.3 µM (active)
same,outcome,[6],inactive
same,AC50,[7],45.3 µM (active)
same,outcome,[7],inactive
same,outcome,[8],inactive
same,outcome,[9],inactive
same,AC50,[10],1.41 µM (active)
same,outcome,[11],inactive
same,outcome,[12],inactive
same,outcome,[13],inactive
CC(C)(C)C(O)(CCc1ccc(Cl)cc1)Cn1cncn1 (stereo not given),AC50,[14],4.04 µM (active)
same,AC50,[1],14.3 µM (active)
same,outcome,[5],inactive
same,outcome,[7],inactive
same,outcome,[8],inactive
same,AC50,[9],1.85 µM (active)
same,AC50,[10],0.503 µM (active)
same,AC50,[11],0.552 µM (active)
same,outcome,[13],inactive
Cc1cc(N=Nc2ccccc2C)ccc1N,AC50,[14],17.4 µM (active)
same,AC50,[1],12.4 µM (active)
same,AC50,[15],12.2 µM (active)
same,outcome,[3],inactive
same,outcome,[5],inactive
same,outcome,[6],inactive
same,outcome,[7],inactive
same,outcome,[8],inactive
same,outcome,[9],inactive
same,outcome,[10],inactive
same,AC50,[11],1.79 µM (active)
same,outcome,[12],inactive
same,AC50,[13],2.24 µM (active)
CCC(C)c1ccc(O)cc1 (stereo not given),AC50,[14],4.96 µM (active)
same,outcome,[16],inactive
same,AC50,[1],9.53 µM (active)
same,AC50,[15],28.2 µM (active)
same,outcome,[3],inactive
same,outcome,[4],inactive
same,outcome,[5],inactive
same,outcome,[6],inactive
same,outcome,[9],inactive
same,outcome,[10],inactive
same,AC50,[11],22.5 µM (active)
same,outcome,[13],inactive
CC(C)(OOC(C)(C)c1ccccc1)c1ccccc1,outcome,[16],inactive
same,outcome,[2],inactive
same,AC50,[15],9.59 µM (active)
same,AC50,[3],58.3 µM (active)
same,AC50,[4],65.1 µM (active)
same,AC50,[5],77.4 µM (active) and 93.2 µM (active)
same,outcome,[7],inactive
same,outcome,[8],inactive
O=C(Oc1ccc(Br)cc1)N1CCN2CCC1CC2,AC50,[14],8.54 µM (active)
same,AC50,[17],1.01 µM (active)
same,AC50,[1],12.8 µM (active)
same,outcome,[18],inactive
same,outcome,[19],inactive
same,outcome,[5],inactive
same,outcome,[6],inactive
same,outcome,[7],inactive
same,outcome,[8],inactive
same,AC50,[9],6.83 µM (active)
same,AC50,[11],12.8 µM (active)
same,outcome,[13],inactive

# Source: PubChem BioAssay (EPA / NIEHS)
